# According to the supplement of paper PMC12282887:
# ± gives the standard deviation of the averaged measurements.
# Assays:
# Experiment in all cases: promoter activity interaction Z-score (Lux/OD deviation from empty-vector control); higher = stronger promoter induction by the compound
# [1] = tested on: E. coli BW25113 acrABp lux reporter
# Method in brief: (§1)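 In 384-well plates, 40 µl LB Lennox cultures of E. coli BW25113 with low-copy luxCDABE promoter reporters grew at 37°C. Optical density at 600 nm and light output were recorded every 30 min for 12 h, with windows of 0–8 h for wild type and 1–9 h for deletion strains, and wells under 10% of the median growth value were left out. Each value is a Z-transformed residual of growth-normalised luminescence fitted against a control.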
# [2] = tested on: E. coli BW25113 ompFp lux reporter
# Method in brief: as §1
# [3] = tested on: E. coli BW25113 robp lux reporter
# Method in brief: as §1
# [4] = tested on: E. coli BW25113 soxSp lux reporter
# Method in brief: as §1
# [5] = tested on: E. coli BW25113 tolCp lux reporter
# Method in brief: as §1
# [6] = 0.64 µg/ml, genetic background: wild type
# [7] = 0.64 µg/ml, genetic background: ΔmarA
# [8] = 0.64 µg/ml, genetic background: Δrob
# [9] = 0.64 µg/ml, genetic background: ΔsoxS
# [10] = 1.3 µg/ml, genetic background: wild type
# [11] = 1.3 µg/ml, genetic background: ΔmarA
# [12] = 1.3 µg/ml, genetic background: Δrob
# [13] = 1.3 µg/ml, genetic background: ΔsoxS
# [14] = 2.6 µg/ml, genetic background: wild type
# [15] = 2.6 µg/ml, genetic background: ΔmarA
# [16] = 2.6 µg/ml, genetic background: Δrob
# [17] = 2.6 µg/ml, genetic background: ΔsoxS
# [18] = 5.1 µg/ml, genetic background: wild type
# [19] = 5.1 µg/ml, genetic background: ΔmarA
# [20] = 5.1 µg/ml, genetic background: Δrob
# [21] = 5.1 µg/ml, genetic background: ΔsoxS
# [22] = 0.038 µg/ml, genetic background: wild type
# [23] = 0.038 µg/ml, genetic background: ΔmarA
# [24] = 0.038 µg/ml, genetic background: Δrob
# [25] = 0.038 µg/ml, genetic background: ΔsoxS
# [26] = 0.076 µg/ml, genetic background: wild type
# [27] = 0.076 µg/ml, genetic background: ΔmarA
# [28] = 0.076 µg/ml, genetic background: Δrob
# [29] = 0.076 µg/ml, genetic background: ΔsoxS
# [30] = 0.15 µg/ml, genetic background: wild type
# [31] = 0.15 µg/ml, genetic background: ΔmarA
# [32] = 0.15 µg/ml, genetic background: Δrob
# [33] = 0.15 µg/ml, genetic background: ΔsoxS
# [34] = 0.3 µg/ml, genetic background: wild type
# [35] = 0.3 µg/ml, genetic background: ΔmarA
# [36] = 0.3 µg/ml, genetic background: Δrob
# [37] = 0.3 µg/ml, genetic background: ΔsoxS
smiles,measurement,setting,value
C[n+]1ccc(-c2cc[n+](C)cc2)cc1 [Paraquat],promoter activity interaction Z-score,[1]; [6],0.0325 ± 0.07
same,promoter activity interaction Z-score,[1]; [7],0.871 ± 1.1
same,promoter activity interaction Z-score,[1]; [8],0.287 ± 0.14
same,promoter activity interaction Z-score,[1]; [9],-0.155 ± 0.38
same,promoter activity interaction Z-score,[1]; [10],-0.0426 ± 0.21
same,promoter activity interaction Z-score,[1]; [11],0.412 ± 0.8
same,promoter activity interaction Z-score,[1]; [12],0.484 ± 0.32
same,promoter activity interaction Z-score,[1]; [13],0.177 ± 0.18
same,promoter activity interaction Z-score,[1]; [14],0.406 ± 0.016
same,promoter activity interaction Z-score,[1]; [15],0.865 ± 0.77
same,promoter activity interaction Z-score,[1]; [16],0.362 ± 0.13
same,promoter activity interaction Z-score,[1]; [17],0.148 ± 0.023
same,promoter activity interaction Z-score,[1]; [18],0.966 ± 0.12
same,promoter activity interaction Z-score,[1]; [19],0.0695 ± 0.017
same,promoter activity interaction Z-score,[1]; [20],1.06 ± 0.54
same,promoter activity interaction Z-score,[1]; [21],0.747 ± 0.85
same,promoter activity interaction Z-score,[2]; [6],0.528 ± 0.083
same,promoter activity interaction Z-score,[2]; [7],0.49 ± 0.27
same,promoter activity interaction Z-score,[2]; [8],0.489 ± 0.56
same,promoter activity interaction Z-score,[2]; [9],0.272 ± 0.36
same,promoter activity interaction Z-score,[2]; [10],0.484 ± 0.34
same,promoter activity interaction Z-score,[2]; [11],0.321 ± 0.0078
same,promoter activity interaction Z-score,[2]; [12],0.81 ± 0.54
same,promoter activity interaction Z-score,[2]; [13],0.308 ± 0.03
same,promoter activity interaction Z-score,[2]; [14],0.864 ± 0.28
same,promoter activity interaction Z-score,[2]; [15],0.472 ± 0.45
same,promoter activity interaction Z-score,[2]; [16],1.09 ± 0.6
same,promoter activity interaction Z-score,[2]; [17],0.514 ± 0.2
same,promoter activity interaction Z-score,[2]; [18],1.34 ± 0.52
same,promoter activity interaction Z-score,[2]; [19],0.867 ± 0.69
same,promoter activity interaction Z-score,[2]; [20],1.96 ± 1.2
same,promoter activity interaction Z-score,[2]; [21],-2.03
same,promoter activity interaction Z-score,[3]; [6],-0.182 ± 0.091
same,promoter activity interaction Z-score,[3]; [7],0.325 ± 0.15
same,promoter activity interaction Z-score,[3]; [8],0.533 ± 0.16
same,promoter activity interaction Z-score,[3]; [9],0.786 ± 0.081
same,promoter activity interaction Z-score,[3]; [10],0.394 ± 0.0088
same,promoter activity interaction Z-score,[3]; [11],-0.0344 ± 0.25
same,promoter activity interaction Z-score,[3]; [12],0.769 ± 0.054
same,promoter activity interaction Z-score,[3]; [13],1.6 ± 0.18
same,promoter activity interaction Z-score,[3]; [14],0.405 ± 0.13
same,promoter activity interaction Z-score,[3]; [15],-0.176 ± 0.36
same,promoter activity interaction Z-score,[3]; [16],-0.103 ± 0.18
same,promoter activity interaction Z-score,[3]; [17],0.939 ± 0.087
same,promoter activity interaction Z-score,[3]; [18],-1.49 ± 0.031
same,promoter activity interaction Z-score,[3]; [19],-1.22 ± 0.88
same,promoter activity interaction Z-score,[3]; [20],-1.65 ± 0.29
same,promoter activity interaction Z-score,[3]; [21],-2.13
same,promoter activity interaction Z-score,[4]; [6],2.83 ± 0.11
same,promoter activity interaction Z-score,[4]; [7],2.9 ± 0.097
same,promoter activity interaction Z-score,[4]; [8],3.15 ± 0.6
same,promoter activity interaction Z-score,[4]; [9],3.26 ± 0.44
same,promoter activity interaction Z-score,[4]; [10],4.46 ± 0.059
same,promoter activity interaction Z-score,[4]; [11],4.28 ± 0.14
same,promoter activity interaction Z-score,[4]; [12],5.3 ± 1.6
same,promoter activity interaction Z-score,[4]; [13],4.33 ± 0.021
same,promoter activity interaction Z-score,[4]; [14],6.809 ± 0.059
same,promoter activity interaction Z-score,[4]; [15],7.02 ± 1.1
same,promoter activity interaction Z-score,[4]; [16],7.7 ± 0.67
same,promoter activity interaction Z-score,[4]; [17],5.69 ± 0.3
same,promoter activity interaction Z-score,[4]; [18],13.3 ± 0.42
same,promoter activity interaction Z-score,[4]; [19],13.9 ± 0.57
same,promoter activity interaction Z-score,[4]; [20],13.2 ± 0.83
same,promoter activity interaction Z-score,[4]; [21],7.48 ± 0.55
same,promoter activity interaction Z-score,[5]; [6],0.284 ± 0.95
same,promoter activity interaction Z-score,[5]; [7],0.749 ± 0.29
same,promoter activity interaction Z-score,[5]; [8],0.775 ± 0.4
same,promoter activity interaction Z-score,[5]; [9],-0.838 ± 0.78
same,promoter activity interaction Z-score,[5]; [10],-0.11 ± 0.4
same,promoter activity interaction Z-score,[5]; [11],1.44 ± 1.1
same,promoter activity interaction Z-score,[5]; [12],0.62 ± 0.32
same,promoter activity interaction Z-score,[5]; [13],0.0157 ± 0.29
same,promoter activity interaction Z-score,[5]; [14],2.66 ± 0.41
same,promoter activity interaction Z-score,[5]; [15],3 ± 0.23
same,promoter activity interaction Z-score,[5]; [16],2.88 ± 0.087
same,promoter activity interaction Z-score,[5]; [17],-0.245 ± 1.2
same,promoter activity interaction Z-score,[5]; [18],3.73 ± 0.21
same,promoter activity interaction Z-score,[5]; [19],6.42 ± 0.38
same,promoter activity interaction Z-score,[5]; [20],3.99 ± 0.79
same,promoter activity interaction Z-score,[5]; [21],-0.515 ± 0.099
Cc1c(N)nc([C@H](CC(N)=O)NC[C@H](N)C(N)=O)nc1C(=O)N[C@H](C(=O)N[C@H](C)[C@@H](O)[C@H](C)C(=O)N[C@H](C(=O)NCCc1nc(-c2nc(C(=O)NCCC[S+](C)C)cs2)cs1)[C@@H](C)O)[C@@H](OC1OC(CO)C(O)C(O)C1OC1OC(CO)C(O)C(OC(N)=O)C1O)c1cnc[nH]1 (some centres not stated) [Bleomycin],promoter activity interaction Z-score,[1]; [22],-0.161 ± 0.17
same,promoter activity interaction Z-score,[1]; [23],-0.308 ± 0.65
same,promoter activity interaction Z-score,[1]; [24],0.154 ± 0.043
same,promoter activity interaction Z-score,[1]; [25],-0.147 ± 0.084
same,promoter activity interaction Z-score,[1]; [26],0.266 ± 0.09
same,promoter activity interaction Z-score,[1]; [27],0.659 ± 0.35
same,promoter activity interaction Z-score,[1]; [28],0.241 ± 0.055
same,promoter activity interaction Z-score,[1]; [29],0.604 ± 0.2
same,promoter activity interaction Z-score,[1]; [30],0.326 ± 0.0054
same,promoter activity interaction Z-score,[1]; [31],1.11 ± 0.37
same,promoter activity interaction Z-score,[1]; [32],0.351 ± 0.064
same,promoter activity interaction Z-score,[1]; [33],0.996 ± 0.83
same,promoter activity interaction Z-score,[1]; [34],2.43
same,promoter activity interaction Z-score,[2]; [22],-0.37 ± 0.33
same,promoter activity interaction Z-score,[2]; [23],-0.165 ± 0.44
same,promoter activity interaction Z-score,[2]; [24],0.0421 ± 0.23
same,promoter activity interaction Z-score,[2]; [25],-0.165 ± 0.021
same,promoter activity interaction Z-score,[2]; [26],0.414 ± 0.11
same,promoter activity interaction Z-score,[2]; [27],0.695 ± 0.073
same,promoter activity interaction Z-score,[2]; [28],0.642 ± 1
same,promoter activity interaction Z-score,[2]; [29],1.16 ± 0.21
same,promoter activity interaction Z-score,[2]; [30],0.0111 ± 0.27
same,promoter activity interaction Z-score,[2]; [31],1.52 ± 0.35
same,promoter activity interaction Z-score,[2]; [32],1.13 ± 1.2
same,promoter activity interaction Z-score,[2]; [33],0.608 ± 0.26
same,promoter activity interaction Z-score,[2]; [34],1.05
same,promoter activity interaction Z-score,[3]; [22],-0.227 ± 0.48
same,promoter activity interaction Z-score,[3]; [23],-0.244 ± 0.084
same,promoter activity interaction Z-score,[3]; [24],0.0423 ± 0.14
same,promoter activity interaction Z-score,[3]; [25],0.189 ± 0.027
same,promoter activity interaction Z-score,[3]; [26],0.47 ± 0.17
same,promoter activity interaction Z-score,[3]; [27],0.568 ± 0.18
same,promoter activity interaction Z-score,[3]; [28],-0.134 ± 0.47
same,promoter activity interaction Z-score,[3]; [29],0.996 ± 0.081
same,promoter activity interaction Z-score,[3]; [30],-0.644 ± 0.27
same,promoter activity interaction Z-score,[3]; [31],0.509 ± 0.081
same,promoter activity interaction Z-score,[3]; [32],-0.728 ± 0.72
same,promoter activity interaction Z-score,[3]; [33],-0.1 ± 0.21
same,promoter activity interaction Z-score,[3]; [34],0.543 ± 1.9
same,promoter activity interaction Z-score,[3]; [35],0.142
same,promoter activity interaction Z-score,[4]; [22],-0.0441 ± 0.22
same,promoter activity interaction Z-score,[4]; [23],0.0426 ± 0.088
same,promoter activity interaction Z-score,[4]; [24],0.0195 ± 0.2
same,promoter activity interaction Z-score,[4]; [25],0.0402 ± 0.048
same,promoter activity interaction Z-score,[4]; [26],0.138 ± 0.019
same,promoter activity interaction Z-score,[4]; [27],0.214 ± 0.083
same,promoter activity interaction Z-score,[4]; [28],-0.00506 ± 0.02
same,promoter activity interaction Z-score,[4]; [29],0.485 ± 0.32
same,promoter activity interaction Z-score,[4]; [30],-0.0277 ± 0.085
same,promoter activity interaction Z-score,[4]; [31],0.277 ± 0.053
same,promoter activity interaction Z-score,[4]; [32],0.343 ± 0.13
same,promoter activity interaction Z-score,[4]; [33],0.655 ± 0.09
same,promoter activity interaction Z-score,[4]; [34],0.33 ± 0.25
same,promoter activity interaction Z-score,[4]; [35],0.209 ± 0.081
same,promoter activity interaction Z-score,[4]; [36],0.169 ± 0.11
same,promoter activity interaction Z-score,[4]; [37],0.215
same,promoter activity interaction Z-score,[5]; [22],-0.575 ± 0.29
same,promoter activity interaction Z-score,[5]; [23],-0.641 ± 1.1
same,promoter activity interaction Z-score,[5]; [24],-0.352 ± 0.023
same,promoter activity interaction Z-score,[5]; [25],-0.761 ± 0.52
same,promoter activity interaction Z-score,[5]; [26],0.286 ± 0.074
same,promoter activity interaction Z-score,[5]; [27],-0.211 ± 0.3
same,promoter activity interaction Z-score,[5]; [28],-0.79 ± 0.62
same,promoter activity interaction Z-score,[5]; [29],0.828 ± 0.64
same,promoter activity interaction Z-score,[5]; [30],-0.851 ± 0.45
same,promoter activity interaction Z-score,[5]; [31],0.213 ± 1.1
same,promoter activity interaction Z-score,[5]; [32],0.777 ± 1.4
same,promoter activity interaction Z-score,[5]; [33],0.0492 ± 0.52
same,promoter activity interaction Z-score,[5]; [34],0.571 ± 0.23
same,promoter activity interaction Z-score,[5]; [35],0.356
same,promoter activity interaction Z-score,[5]; [36],-0.851 ± 0.56
same,promoter activity interaction Z-score,[5]; [37],1.73 ± 0.26
